Screening data (PubChem BioAssay)
S2 tox = cell viability loss in ATXN counter-screen | S2 cells (HEK-293 line with an ATXN2-luciferase reporter) viability, CellTiter-Fluor protease fluorescence, 24 h | Potency, µM (doses to about 56.7 µM), hits mostly cytotoxic | hit rate 0.49% among 400,000 | AID 651635; also: nearly all actives have a fitted effect of over 40% in size
HepG2 tox = kills HepG2 cells in TGF-b inhibitor counter-screen; hit rate 0.76% among 410,000; Potency, µM (series often up to 46.1 µM), for the others: top-dose activity change, negative = cytotoxicity, actives largely listed as cytotoxic; HepG2 CAGA-GFP viability, ATP luminescence, 18 h
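CellTiter-Glo luminescence gave cytotoxicity after 18 hours at 37 degrees C. The cells were HepG2 CAGA-GFP in 1% FBS DMEM, stimulated with 500 pg/mL TGF-beta after compound addition. %Activity was normalised to no-cell wells (complete cell-killing) and DMSO (no toxicity), and curves were fitted and classified.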
ATXN2 expr inh = reduces ATXN2 reporter expression in HEK-293 cells | HEK-293 ATXN2-luciferase reporter, luminescence, 24 h | Potency, µM (titrated, usually from 57 µM), without a hit: at the highest dose activity change, negative = inhibition, actives largely listed as inhibitors | hit rate 0.72% among 360,000 | AID 1745845; also: % is scaled to controls: 0 for no effect and ±100 for the full control effect; nearly all actives have a fitted effect of over 55% in size
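qHTS (up to 57 uM final) was run with 24 h compound exposure of reporter cells at 37 °C. Each well was multiplexed: SteadyGlo luminescence measured ATXN2-luciferase expression after a fluorogenic Gly-Phe-AFC viability readout (25 uM final).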
TDP1 cell CPT = DT40-hTDP1 cell growth loss with CPT | chicken DT40 Tdp1-/-;hTDP1 cells + 20 nM CPT, ATP luminescence, 48 h | Potency, µM (highest dose often 46.2 µM), without a hit: at the top dose activity change, negative = growth inhibition, hits mostly inhibitors | hit rate 12% among 420,000 | AID 686979; also: % is scaled to controls: 0 for no effect and ±100 for the full control effect; nearly all actives have a fitted effect of over 55% in size
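Chicken DT40 Tdp1-/- cells stably complemented with human TDP1 were seeded at 400 cells/well in medium containing 20 nM camptothecin, exposed to pin-transferred compounds, and grown at 37 °C for at least 48 hr. Viability was read as ATP luminescence.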
TGFb SMAD3 inh = blocks TGF-b signaling; HepG2 CAGA-GFP TGF-b/SMAD3 reporter, GFP fluorescence, 18 h; TGF-beta stimulated, 500 pg/mL final; Potency, µM (titrated, usually from 46.1 µM), without a hit: at the highest dose activity, negative = inhibition, hits mostly inhibitors; hit rate 1.2% among 410,000; AID 588855; also: % is scaled to controls: 0 for no effect and ±100 for the full control effect; nearly all actives have a fitted effect of over 65% in size
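HEPG2 CAGA-GFP, 1000 cells/well; 2 h settle, 37 C; cpd via pin tool; TGF-b 500 pg/mL final; 18 h, 37 C; GFP imaging ex488/em500-530; %Activity normalised to -TGF-b and +DMSO controls; CRC fit, curve class.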
DT40 TDP1 no CPT = qHTS for Inhibitors of human tyrosyl-DNA phosphodiesterase 1 (TDP1): qHTS in cells in absence of CPT. AID 686978, 2013. DT40 Tdp1-/- hTDP1 cells, no CPT, ATP luminescence, 48 h. hit rate 15% among 420,000. Potency, µM (series often up to 46.2 µM), without a hit: at the top dose activity change, negative = growth inhibition, usual class: inhibitors; also: % is scaled to controls: 0 for no effect and ±100 for the full control effect; nearly all actives have a fitted effect of over 55% in size
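Seeded 400 DT40-hTDP1 cells/well (vehicle DMSO, no 20 nM CPT); pinned compounds; ≥48 hr at 37 °C; CellTiter-Glo luminescence as viability measure.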
Active calls of the source: *; i = inactive; ? = inconclusive; · = no result given; [ ] = dose if it differs, or a comment. A selection: hits, their analogues and other compounds. The true share with any hit is near 17%. Calls follow the shape of the dose curve; as a rule, active = well fitted curve in the direction sought with a large enough effect; inconclusive = small, poorly fitted or top-dose-only effect, or another doubt; inactive = no such curve, though single readings can be large; an effect the other way counts as inactive or inconclusive. Potency is read from the fitted curve at half-maximal effect.

SMILES	S2 tox	HepG2 tox	ATXN2 expr inh	TDP1 cell CPT	TGFb SMAD3 inh	DT40 TDP1 no CPT
Cc1nn(-c2ccccc2)c(C)c1NC(=O)COc1ccccc1C#N	i	2%	·	?	2%	-25%
Cc1cc(C)nc(NN=C(c2ccccc2)c2ccccc2)n1	i	-64%	·	16µM*	11µM*	10µM*
CCN1CCN(c2ncc3c(n2)CCN(Cc2ccc(OC)c(OC)c2)C3)CC1	i	0%	0%	-8%	-5%	-14%
C=CC(C)N1C(=O)S/C(=C\c2ccc(N3CCOCC3)cc2C)C1=O (stereo unspecified)	i	6%	29%	21µM*	3%	13µM*
CC(C)(CC(=O)O)CC(=O)Nc1cc(C(F)(F)F)cc(C(F)(F)F)c1	i	-2%	7%	-3%	7%	3%
COc1cc(-c2[nH]ncc2CN(C)Cc2nonc2C)cc(OC)c1OC	i	-9%	·	?	-11%	16µM*
COc1ccc2c(c1)OC(C)CN(CCNC(=O)c1ccc(-n3cccn3)cc1)C2 (stereo unspecified)	i	·	·	6%[9.04 µM]	·	-19%
Cc1cc2nc(-c3cccc(Br)c3)c(Cc3ccsc3)n2c(C)c1Br	i	·	20%	?	·	?
O=C(CCn1cccc1)NCCc1ccc(Cl)cc1	i	-11%	-4%	-22%	6%	-22%
CC(=O)Nc1ccc(C(=O)N/N=C/c2ccccc2OCc2ccccc2)cc1	?	0%	-12%[11.3 µM]	?	39%	21µM*
Cc1ccc(NC(=O)COc2ccc3c(c2)OCO3)c(Cl)c1	i	3%	29%	-2%	0%	10%
COc1cccc(OC)c1C(=O)Nc1ccccc1Sc1ccccc1	·	-29%	-10%	?	-18%	?
O=C(NCC1CCC2(CCN(Cc3cccn3-c3ccc(Cl)cn3)CC2)O1)c1ccccc1 (stereo unspecified)	i	·	·	0%	·	-7%
Cc1c(C2=CCN(S(=O)(=O)c3ccc(Br)cc3)CC2)c2ccccc2n1C	i	-11%	-9%	?	0%	?
COCCn1c(CNC(=O)c2ccc(C)cc2)nc2cccnc21	·	-13%	·	-19%	-6%	-4%
O=C(N/N=C/c1cccc(F)c1)c1ccc(Cl)cc1	i	1%	18%	27%	?	-5%
CC1(C)Oc2cc3oc(-c4cc(O)cc(O)c4)cc3cc2CC1O (stereo unspecified)	i	-23%	?	21µM*	34%	?
Cc1ccc(SCc2cc(=O)[nH]c(Nc3nc(C)c4cccc(C)c4n3)n2)cc1	i	1%	-9%	?	1%	16µM*
CCC(C)(C)NC(=O)C(c1ccccc1)N(Cc1cccs1)C(=O)Cn1nnc2ccccc21 (stereo unspecified)	i	4%	-4%	18µM*	-11%	?
CCc1ccc(OCC(=O)c2c(O)c3ccccc3oc2=O)cc1	i	-4%	-3%	?	-11%	23µM*
Cc1ccccc1C(=O)N/N=C1/SCC(=O)N1Cc1ccc2c(c1)OCO2	i	-7%	0%	-6%	-1%	-5%
CCSc1nc2c([nH]c3ccccc32)c(=O)n1-c1ccc(OC)cc1	i	-22%	14%	-16%	4%	-22%
Cc1cc2c(sc3c(C)ccc(C)c32)c(C)n1	i	-17%	-23%	-18%	-27%	?
COc1ccc(-c2nc(SCC(=O)Nc3ccc4c(c3)OCCO4)c(-c3ccccc3)[nH]2)cc1	?	-22%	-34%	?	?	23µM*
COc1cccc(C(=O)N2CCC[C@@H]2C(=O)N2CCC[C@H]2C(=O)NCc2ccncc2)c1	i	·	-2%	-25%	·	0%
SMILES	S2 tox	HepG2 tox	ATXN2 expr inh	TDP1 cell CPT	TGFb SMAD3 inh	DT40 TDP1 no CPT
COc1ccc(S(=O)(=O)N2CC(O)CC2C(=O)OCc2nc3sc(C)c(C)c3c(=O)[nH]2)cc1 (stereo unspecified)	i	-1%	7%	-14%	-2%	-16%
Cc1cc(=O)n(C)c(=O)n1CCCCCCOc1cccc([N+](=O)[O-])c1	i	-5%	-18%	26µM*	-9%	16µM*
CCN(CC)CCN(Cc1cc2cccc(C)c2[nH]c1=O)C(=S)Nc1ccccc1	i	-38%	4%	?	-1%	?
CC(C)(C)c1ccc(S(=O)(=O)NC(=O)C2(C)CCN2C(=O)CC2CCCC2)cc1 (stereo unspecified)	i	-3%	-4%	4%	-7%	-3%
CCC(C(=O)O)C1CCC(C)C(C(C)C(O)C(C)C(=O)C(CC)C2OC3(C=CC(O)[C@@]4(CC[C@](C)(C5CC[C@@](O)(CC)C(C)O5)O4)O3)C(C)CC2C)O1 (stereo partly specified)	·	·	7.7µM*	·	·	·
Cc1ccc(OCc2ccc(C#N)cc2)c(C(=O)c2cc(C#N)c(=O)n(C3CC3)c2)c1	i	-14%	·	-13%	-5%	-14%
COc1ccc(-c2nn3c(-c4ccccn4)nnc3s2)cc1OC	i	-34%	-6%	?	21%	-22%
CCCCn1c(NCc2ccc(N(C)C)cc2)nc2ccccc21	?	-35%	?	26µM*	16µM*	26µM*
CCc1ccc(S(=O)(=O)c2nnn3c2nc(Nc2ccc(F)cc2)c2cc(Cl)ccc23)cc1	i	6%	11%	3.7µM*	13%	5.2µM*
CSc1ccc(/C=C2\C=C(C(O)c3ccc(SC)cc3)c3ccccc32)cc1 (stereo unspecified)	·	-28%	·	10µM*	-7%	10µM*
Cc1oc(-c2cccc(Cl)c2)nc1CS(=O)(=O)CC(=O)NCCCN1CCOCC1	?	-27%	-28%	13%	-5%	-1%
O=C(Nc1ccc(Cl)c(Cl)c1)c1cccc(S(=O)(=O)NCc2cccnc2)c1	?	-23%	?	5.8µM*	?	12µM*
Cc1sc2ncnc(N3CCC(C(=O)NNC(=O)c4ccccc4Cl)CC3)c2c1C	?	-24%	-3%	15µM*	-8%	21µM*
Cc1ccc(C(=O)CCNc2ccc(F)c(Cl)c2)o1	i	-13%	5%	16µM*	?	16µM*
O=C(CN1C(=O)C(=O)c2ccccc21)c1ccccc1	i	-6%	·	18µM*	?	4.1µM*
Cc1ccc(C)c(OCc2nnc(NC(=O)c3ccc4c(c3)OCO4)s2)c1	i	-3%	-9%	?	2%	-16%
O=S(=O)(NC1CCCCC1Oc1ccccc1)c1ccc(Cl)cc1 (stereo unspecified)	i	-25%	-1%	-11%	?	?
CC(C)(C)c1ccc(C(=O)NCC(c2cccs2)S(=O)(=O)c2ccccc2)cc1 (stereo unspecified)	?	-38%	0%	16µM*	?	15µM*
Cc1cc(C)cc(C(=O)Nc2ccc(N3CCN(S(C)(=O)=O)CC3)cc2)c1	i	-2%	-13%	-2%	3%	?
